Results taken from PubChem BioAssay (NCI).
The panel holds about 83,000 compounds, 20% with a hit somewhere; the sample as a whole holds those more often.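 Treatment: one concentration, 48 hours, 96-well format. Scoring: percent growth, with anything below 10 considered active.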 Values without a mark were called inactive. Activity calls are given as the source filed them.

Legend:
Assay in all cases: NCI-60 one-dose screen, 48 h (100 = growth as untreated, 0 = no growth, -100 = all killed)
Conditions in all cases: 10 µM unless noted
EKVX NSCLC = tested on: EKVX NSCLC
SN12C renal = tested on: SN12C renal
UO-31 renal = tested on: UO-31 renal
TK-10 renal = tested on: TK-10 renal
ACHN renal = tested on: ACHN renal
CAKI-1 renal = tested on: CAKI-1 renal
A498 renal = tested on: A498 renal
CCRF-CEM leukemia = tested on: CCRF-CEM leukemia
MOLT-4 leukemia = tested on: MOLT-4 leukemia
SR leukemia = tested on: SR leukemia

## CC(=O)c1ccc(Nc2nc(SC(C)C)nc(-c3ccccc3)c2C#N)cc1
EKVX NSCLC
  growth: 111%
SN12C renal
  growth: 97%
UO-31 renal
  growth: 82.1%
TK-10 renal
  growth: 101%
ACHN renal
  growth: 86.2%
CAKI-1 renal
  growth: 88%
A498 renal
  growth: 42.3%
CCRF-CEM leukemia
  growth: 96.1%
MOLT-4 leukemia
  growth: 96.4%
SR leukemia
  growth: 91.5%

## CS(=O)(=O)c1ccc(-c2nc3ccccn3c2C=Nc2ccc(Cl)cc2)cc1
EKVX NSCLC
  growth: 100%
SN12C renal
  growth: 81.6%
UO-31 renal
  growth: 61.4%
TK-10 renal
  growth: 110%
ACHN renal
  growth: 49.4%
CAKI-1 renal
  growth: 42.9%
A498 renal
  growth: 79.1%
CCRF-CEM leukemia
  growth: 61.8%
MOLT-4 leukemia
  growth: 64.9%
SR leukemia
  growth: 96.8%

## O=C(c1ccc(Cl)cc1)C1[C@H](c2ccc(Cl)cc2)[C@@H](c2ccccc2)NC12C(=O)Nc1ccc(Br)cc12 (some centres not stated)
EKVX NSCLC
  growth: 43.6%
SN12C renal
  growth: -48.8% (active)
UO-31 renal
  growth: 28.5%
TK-10 renal
  growth: 50.4%
ACHN renal
  growth: 14.3%
CAKI-1 renal
  growth: 27.6%
A498 renal
  growth: 59.2%
CCRF-CEM leukemia
  growth: 36.8%
MOLT-4 leukemia
  growth: 6.17% (active)
SR leukemia
  growth: -5% (active)

## C/C(=C(/c1ccc(Cl)cc1)c1ccc(OCCN)cc1)c1ccc(C)cc1
EKVX NSCLC
  growth: 98.8%
SN12C renal
  growth: 95.7%
UO-31 renal
  growth: 83.2%
TK-10 renal
  growth: 116%
ACHN renal
  growth: 96.6%
CAKI-1 renal
  growth: 86.6%
A498 renal
  growth: 97.4%
CCRF-CEM leukemia
  growth: 98.9%
MOLT-4 leukemia
  growth: 96.4%
SR leukemia
  growth: 88.6%

## N#Cc1c(-c2ccc(Cl)cc2)nc(SCc2ccc([N+](=O)[O-])cc2)nc1N1CCNCC1
EKVX NSCLC
  growth: 51.9%
SN12C renal
  growth: 1.59% (active)
UO-31 renal
  growth: 22.4%
TK-10 renal
  growth: 77.4%
ACHN renal
  growth: -67.4% (active)
CAKI-1 renal
  growth: 13.6%
A498 renal
  growth: 44.7%
CCRF-CEM leukemia
  growth: -14% (active)
MOLT-4 leukemia
  growth: -27% (active)
SR leukemia
  growth: -43.3% (active)

## CCCCCCNC(=O)Oc1ccc(/C(=C(/C)c2ccccc2)c2ccc(OCCN3CCCCCC3)cc2)cc1
EKVX NSCLC
  growth: 64.2%
SN12C renal
  growth: 42.8%
UO-31 renal
  growth: 28.9%
TK-10 renal
  growth: 104%
ACHN renal
  growth: 69.3%
CAKI-1 renal
  growth: 35.9%
A498 renal
  growth: 78.7%
CCRF-CEM leukemia
  growth: 16.3%
MOLT-4 leukemia
  growth: 4.41% (active)
SR leukemia
  growth: -37.4% (active)

## COc1ccc(N/N=C/c2c(-c3ccc(S(C)(=O)=O)cc3)nc3ccccn23)cc1
EKVX NSCLC
  growth: 69.2%
SN12C renal
  growth: 49.8%
UO-31 renal
  growth: 30.2%
TK-10 renal
  growth: 57.3%
ACHN renal
  growth: 32.2%
CAKI-1 renal
  growth: 20.3%
A498 renal
  growth: 35.6%
MOLT-4 leukemia
  growth: 18.6%
SR leukemia
  growth: 57.1%

## COc1ccc(-c2nc3ccc(-c4nnc(SCC(=O)Nc5ccc(C(C)=O)cc5)o4)cc3[nH]2)cc1
EKVX NSCLC
  growth: 99.2%
SN12C renal
  growth: 113%
UO-31 renal
  growth: 94.1%
TK-10 renal
  growth: 116%
ACHN renal
  growth: 102%
CAKI-1 renal
  growth: 101%
A498 renal
  growth: 110%
CCRF-CEM leukemia
  growth: 100%
MOLT-4 leukemia
  growth: 87.8%
SR leukemia
  growth: 89.5%

## Cc1c(NC(=O)CSc2nc3sc4c(c3c(=O)n2-c2ccc(Cl)cc2)CCCC4)c(=O)n(-c2ccccc2)n1C
EKVX NSCLC
  growth: 97.3%
SN12C renal
  growth: 88.9%
UO-31 renal
  growth: 72.8%
TK-10 renal
  growth: 109%
ACHN renal
  growth: 90.8%
CAKI-1 renal
  growth: 65.1%
A498 renal
  growth: 62.6%
CCRF-CEM leukemia
  growth: 98.2%
MOLT-4 leukemia
  growth: 71.3%
SR leukemia
  growth: 86.1%

## CC(=O)Nc1cc(F)cc(-c2ccc3[nH]cc(-c4ccccc4)c3n2)c1
EKVX NSCLC
  growth: 43.7%
SN12C renal
  growth: 32.7%
UO-31 renal
  growth: 10.1%
TK-10 renal
  growth: 48.6%
ACHN renal
  growth: 15.9%
CAKI-1 renal
  growth: -37.1% (active)
A498 renal
  growth: -20.1% (active)
MOLT-4 leukemia
  growth: 9.24% (active)
SR leukemia
  growth: -1.91% (active)

## O=C(CSc1nc2sc3c(c2c(=O)n1-c1ccc(Cl)cc1)CCCC3)NNC(=O)Nc1cccc(C(F)(F)F)c1
EKVX NSCLC
  growth: 31.5%
SN12C renal
  growth: 14.6%
UO-31 renal
  growth: 13.2%
TK-10 renal
  growth: 48.3%
ACHN renal
  growth: 6.86% (active)
CAKI-1 renal
  growth: 13.7%
A498 renal
  growth: -5.48% (active)
CCRF-CEM leukemia
  growth: 17.1%
MOLT-4 leukemia
  growth: 8.64% (active)
SR leukemia
  growth: 5.49% (active)

## Clc1ccc(-c2cn3cc(Cc4ccc(Cl)c(Cl)c4)sc3n2)cc1
EKVX NSCLC
  growth: 69.8%
SN12C renal
  growth: 76.6%
UO-31 renal
  growth: 68.1%
TK-10 renal
  growth: 112%
ACHN renal
  growth: 47%
CAKI-1 renal
  growth: 42.6%
A498 renal
  growth: 82.3%
MOLT-4 leukemia
  growth: 61%
SR leukemia
  growth: 94.5%

## CS(=O)(=O)c1ccc(-n2cc(/C=C/C(=O)c3ccc(NC(=O)CO[N+](=O)[O-])cc3)c(-c3ccc(Cl)cc3)n2)cc1
EKVX NSCLC
  growth: 90.5%
SN12C renal
  growth: 88%
UO-31 renal
  growth: 115%
TK-10 renal
  growth: 111%
ACHN renal
  growth: 88.5%
CAKI-1 renal
  growth: 109%
A498 renal
  growth: 117%
CCRF-CEM leukemia
  growth: 107%
MOLT-4 leukemia
  growth: 119%
SR leukemia
  growth: 113%

## CCN1CCN(/C(=N\c2sc(-c3ccccc3)nc2-c2ccccc2)c2ccccc2)CC1
EKVX NSCLC
  growth: 78.8%
SN12C renal
  growth: 76.2%
UO-31 renal
  growth: 64.5%
TK-10 renal
  growth: 94.1%
ACHN renal
  growth: 88.8%
CAKI-1 renal
  growth: 65.3%
A498 renal
  growth: 113%
CCRF-CEM leukemia
  growth: 68.1%
MOLT-4 leukemia
  growth: 60.7%
SR leukemia
  growth: 52.8%

## Cc1ccc2c(n1)C(=O)C(Cl)=C(Nc1cccc(C(C)C)c1)C2=O
EKVX NSCLC
  growth: 65%
SN12C renal
  growth: 31.9%
UO-31 renal
  growth: 50.3%
TK-10 renal
  growth: 119%
ACHN renal
  growth: 50.1%
CAKI-1 renal
  growth: 75.3%
A498 renal
  growth: 71.4%
CCRF-CEM leukemia
  growth: 14.8%
MOLT-4 leukemia
  growth: 35.4%
SR leukemia
  growth: 24%

## Fc1ccc(-c2cc3nc(C(Cl)Cl)nc(-c4ccccc4)n3n2)cc1
EKVX NSCLC
  growth: 1.49% (active)
SN12C renal
  growth: 52%
UO-31 renal
  growth: 3.9% (active)
TK-10 renal
  growth: -23.9% (active)
ACHN renal
  growth: -27.2% (active)
CAKI-1 renal
  growth: -17.5% (active)
A498 renal
  growth: -59.9% (active)
CCRF-CEM leukemia
  growth: 55.7%
MOLT-4 leukemia
  growth: 23.6%
SR leukemia
  growth: 3.78% (active)

## CC(C)(C)Nc1nc2c(OCCc3ccccc3)cccn2c1-c1ccc(Cl)cc1
EKVX NSCLC
  growth: 5.46% (active)
SN12C renal
  growth: 10.3%
UO-31 renal
  growth: 0.0667% (active)
TK-10 renal
  growth: 20.8%
ACHN renal
  growth: 8.77% (active)
CAKI-1 renal
  growth: 29.3%
A498 renal
  growth: 56%
CCRF-CEM leukemia
  growth: 6.47% (active)
MOLT-4 leukemia
  growth: 4.83% (active)
SR leukemia
  growth: 1.41% (active)

## N#Cc1c(-c2ccc(Cl)cc2)nc(SCc2ccccc2)nc1N1CCNCC1
EKVX NSCLC
  growth: 71.6%
SN12C renal
  growth: 54.9%
UO-31 renal
  growth: 53%
TK-10 renal
  growth: 96%
ACHN renal
  growth: 47.8%
CAKI-1 renal
  growth: 53.1%
A498 renal
  growth: 79.7%
CCRF-CEM leukemia
  growth: 45.9%
MOLT-4 leukemia
  growth: 52.7%
SR leukemia
  growth: -24.8% (active)

## CN1CCN(Cc2ccc(NC(=O)c3cncc(C#Cc4cnc5ccc(N6CCSCC6)nn45)c3)cc2C(F)(F)F)CC1
EKVX NSCLC
  growth: -47.1% (active)
SN12C renal
  growth: -69.5% (active)
UO-31 renal
  growth: -11.5% (active)
TK-10 renal
  growth: -25.9% (active)
ACHN renal
  growth: -91.4% (active)
CAKI-1 renal
  growth: -26.7% (active)
A498 renal
  growth: -81.9% (active)
CCRF-CEM leukemia
  growth: 3.28% (active)
MOLT-4 leukemia
  growth: 4.9% (active)
SR leukemia
  growth: -31.9% (active)

## Nc1cc(-c2c[nH]c3ccc(F)cc23)nc2cc(-c3c[nH]c4ccc(F)cc34)nn12
EKVX NSCLC
  growth: 78.2%
SN12C renal
  growth: 99%
UO-31 renal
  growth: 75.8%
TK-10 renal
  growth: 118%
ACHN renal
  growth: 66.3%
CAKI-1 renal
  growth: 77.8%
A498 renal
  growth: 67.8%
CCRF-CEM leukemia
  growth: 7.99% (active)
MOLT-4 leukemia
  growth: 39%
SR leukemia
  growth: -22.1% (active)

## COc1cc2cc(Oc3ccc(NC(=O)c4cccc(C(F)(F)F)c4)cc3)c(C)nc2cc1OCCN1CCCCC1
EKVX NSCLC
  growth: 93.2%
SN12C renal
  growth: 76.2%
UO-31 renal
  growth: 69.3%
TK-10 renal
  growth: 143%
ACHN renal
  growth: 80.5%
CAKI-1 renal
  growth: 57.4%
A498 renal
  growth: 78.6%
CCRF-CEM leukemia
  growth: 6.44% (active)
MOLT-4 leukemia
  growth: 1.53% (active)
SR leukemia
  growth: -40.6% (active)

## O=C1c2c(c3c4cccnc4[nH]c3c3ccc4ccccc4c23)C(=O)N1CCO
EKVX NSCLC
  growth: 108%
SN12C renal
  growth: 84.4%
UO-31 renal
  growth: 56.1%
TK-10 renal
  growth: 127%
ACHN renal
  growth: 48.3%
CAKI-1 renal
  growth: 42.6%
A498 renal
  growth: 57%
CCRF-CEM leukemia
  growth: 42.8%
MOLT-4 leukemia
  growth: 31.7%
SR leukemia
  growth: 9.85% (active)

## COc1cccc(-c2nn(-c3ccccc3)cc2-c2ccnc(N3CCN(C(=O)Nc4ccc(F)cc4)CC3)c2)c1
EKVX NSCLC
  growth: 62.1%
SN12C renal
  growth: 67.4%
UO-31 renal
  growth: 34.4%
TK-10 renal
  growth: 92.9%
ACHN renal
  growth: 67.6%
CAKI-1 renal
  growth: 49.2%
A498 renal
  growth: 56.9%
CCRF-CEM leukemia
  growth: 31.8%
MOLT-4 leukemia
  growth: 19.3%
SR leukemia
  growth: 24.8%

## O=C(CSc1nc2sc3c(c2c(=O)n1-c1ccc(Cl)cc1)CCCC3)N/N=C/c1ccc(F)cc1
EKVX NSCLC
  growth: 90.3%
SN12C renal
  growth: 97.1%
UO-31 renal
  growth: 83.2%
TK-10 renal
  growth: 125%
ACHN renal
  growth: 108%
CAKI-1 renal
  growth: 98%
A498 renal
  growth: 96.8%
CCRF-CEM leukemia
  growth: 65.9%
MOLT-4 leukemia
  growth: 69.3%
SR leukemia
  growth: 39.6%
